The text below walks through data of PubChem BioAssay (NCI).

About 83,000 compounds went through this panel and 20% of them were active in at least one assay; those are over-represented in the sample as a whole.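 Step 1: grow cells in 96-well plates. Step 2: add test compound at a single concentration. Step 3: incubate 48 h. Step 4: record percent growth.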 A number with no mark means an inactive call. Activity calls are given as the source filed them. Rule for the calls: active = growth percent below 10; inactive = the rest.

Assay in all cases: NCI-60 one-dose screen, 48 h (100 = growth as untreated, 0 = no growth, -100 = all killed)
For experiment [1], the system named is HCT-15 colon. To be noted: 10 µM unless noted.
In experiment [2] the test system is HT29 colon. Particulars: 10 µM unless noted.
For experiment [3], the system named is SNB-19 CNS. To be noted: 10 µM unless noted.
In experiment [4] the test system is PC-3 prostate. To be noted: 10 µM unless noted.
The test system of experiment [5] is SK-MEL-5 melanoma. Particulars: 10 µM unless noted.
In experiment [6] the test system is UACC-62 melanoma. To be noted: 10 µM unless noted.
Experiment [7] deals with LOX IMVI melanoma. To be noted: 10 µM unless noted.
In experiment [8] the test system is SK-MEL-28 melanoma. To be noted: 10 µM unless noted.
Experiment [9] has as its system EKVX NSCLC. To be noted: 10 µM unless noted.
Experiment [10] concerns SN12C renal. To be noted: 10 µM unless noted.
In experiment [11] the test system is UO-31 renal. Particulars: 10 µM unless noted.
The test system of experiment [12] is TK-10 renal. Particulars: 10 µM unless noted.
Experiment [13] has as its system ACHN renal. Particulars: 10 µM unless noted.
For experiment [14], the system named is CAKI-1 renal. To be noted: 10 µM unless noted.
The test system of experiment [15] is A498 renal. To be noted: 10 µM unless noted.
The test system of experiment [16] is MOLT-4 leukemia. Particulars: 10 µM unless noted.
For experiment [17], the system named is SNB-75 CNS. To be noted: 10 µM.
Experiment [18] relates to U251 CNS. To be noted: 10 µM unless noted.
Experiment [19] concerns SK-MEL-2 melanoma. Particulars: 10 µM unless noted.
The subject of experiment [20] is CCRF-CEM leukemia. Particulars: 10 µM unless noted.

Consider `COc1ccc(NC(=O)c2cc(OC)c(OC)c(OC)c2)cc1O`, for which the growth in [1] is 35%; in experiment [2] it was 10.7%; in experiment [3], 52.1%; in experiment [4] it was 25.9%; in [5] it was 22.8%; in [6] it was 30.8%. The growth in [7] was 43.3%; in experiment [8], 56%; in experiment [9], 97.1%; in experiment [10], 43.4%; in experiment [11], 66.8%; in experiment [12], 88.9%. The growth in [13] is 57.6%; in experiment [14], 46.8%; in [15], 46%; in experiment [16], 64.4%.
In the case of `COc1ccc2c(c1)[nH]c(=O)c1c3cc(OC)ccc3cn21`, the growth was 4.49% (active) in experiment [1]; 74.8% in experiment [17]; 25.8% in experiment [3]; -47.6% (active) in experiment [18]; 0.628% (active) in [4]; 5.31% (active) in [5]. The growth in experiment [6] is 41.9%; in [7] it was -76.9% (active); in [8], 62.3%; in [19] it was 71.7%; in [9], 48.7%; in experiment [10], 32.7%. Besides, the growth in experiment [11] is 28.6%; in experiment [12] it was 48.7%; in [13], 19.1%; in experiment [14], 41.3%; in [15] it was 51.7%; in experiment [20], -58.8% (active). In addition, the growth in [16] was 26.2%.
With `C=C[C@@H]1C[C@@H]2Cc3cc(Cl)ccc3N1O2`, the growth is 97.7% in experiment [1]; 93.3% in experiment [17]; 113% in experiment [3]; 89.7% in experiment [18]; 94.9% in [4]; 102% in experiment [5]. The growth is 96.5% in experiment [6]; 92.5% in [7]; 103% in experiment [8]; 107% in experiment [19]; 90.2% in [9]; 94.9% in [10]. Besides, the growth in experiment [11] is 101%; in [12], 101%; in [13], 104%; in [14], 88.7%; in experiment [15], 85.6%; in [20], -61.3% (active). The growth in experiment [16] was 26.4%.
On to `O=[N+]([O-])c1cc(S(=O)(=O)Oc2ccccc2)ccc1Cl`, for which the growth was 40.5% in [1]; 52.2% in experiment [17]; 30.6% in [3]; 0.0855% (active) in [18]; 25.5% in experiment [4]; 6.43% (active) in experiment [5]. The growth in experiment [6] is 65.8%; in experiment [7], -80.1% (active); in experiment [8], -18% (active); in [19], 87.5%; in experiment [9] it was 65%; in experiment [10] it was 29.6%. The growth in experiment [11] was -87.7% (active); in [12] it was 52.3%; in experiment [13] it was 37.6%; in experiment [14], -89.4% (active); in [15], 96.7%; in experiment [20] it was -22.1% (active). Moreover, the growth in [16] was 19.4%.
In the case of `CCN(CC)c1ccc(N=O)cc1`, the growth in [1] was 3.87% (active); in experiment [2] it was -3.9% (active); in experiment [18], 42.9%; in [4], 44.6%; in [5], 87.2%; in experiment [6] it was 73.4%. Also, the growth in experiment [7] was 15%; in experiment [8], 88.3%; in [19], 90.8%; in [9], 91.1%; in experiment [10], 56.3%; in experiment [11], 26%. The growth in [12] was 47.3%; in experiment [13], 6.07% (active); in experiment [14], -13.4% (active); in experiment [15] it was 100%; in experiment [20], 21.4%; in experiment [16] it was 44.9%.
In the case of `C=C1CCC2C(C)(CO)C(O)CCC2(C)C1C/C=C1/C(=O)OCC1O/C=C/c1ccccc1` (stereo not drawn), the growth in experiment [1] was 57.8%; in experiment [2] it was 56.6%; in experiment [18], 83.8%; in experiment [4] it was 58.6%; in [5], 82.1%; in experiment [6], 65.2%. Also, the growth in [7] is 36.8%; in experiment [8], 93.3%; in [19], 72.7%; in experiment [9], 103%; in experiment [10] it was 73.8%; in experiment [11] it was 69.1%. Further, the growth in [12] was 119%; in [13], 87.2%; in [15], 86.4%; in experiment [20], 10.7%; in experiment [16], 21.2%.
For the compound `COc1cc2c(cc1OCCCN1CCN(CCCn3c4ccccc4c4ccccc43)CC1)N=C[C@@H]1CCCN1C2=O`, the growth was -44.6% (active) in experiment [1]; -17.2% (active) in experiment [2]; -99.1% (active) in [18]; -64.7% (active) in [4]; -100% (active) in experiment [5]; -87.3% (active) in [6]. In addition, the growth is -91.2% (active) in experiment [7]; -98.3% (active) in experiment [8]; -78.1% (active) in experiment [19]; -86.8% (active) in experiment [9]; -47.9% (active) in experiment [10]; -91.7% (active) in [11]. Also, the growth in experiment [12] was -79.6% (active); in experiment [13], -100% (active); in experiment [14], -75% (active); in experiment [15] it was -96.9% (active); in [20] it was -11.4% (active); in [16], -39.6% (active).
With `O=c1cc/c(=N\Nc2ccccc2)c(=O)/c1=N/Nc1ccccc1`, the growth was 104% in experiment [1]; 106% in experiment [17]; 111% in experiment [3]; 104% in experiment [18]; 63.6% in experiment [4]; 87% in experiment [5]. In addition, the growth in experiment [6] is 101%; in [7] it was 89%; in experiment [8], 103%; in [19], 126%; in [9] it was 100%; in experiment [10], 112%. The growth was 97.5% in [11]; 170% in experiment [12]; 99.7% in experiment [13]; 93% in experiment [15]; 86.7% in experiment [20].
